Screens deposited in PubChem BioAssay by several laboratories.
GDH-TPI counter: GDH-TPI coupled enzyme inhibition counter-screen. AID 588335. inhibition, % at 4.8 µM. actives 1.2% (n = 360,000). GDH-TPI coupled enzyme counterscreen, NADH absorbance; in the data active = inhibition above about 30%
FBA Mtb inh: inhibitors of M. tuberculosis fructose-bisphosphate aldolase; P9WQA3; purified M. tuberculosis FBA, fluorescence read-out; inhibition, % at 1 µM; actives 2.3% (n = 360,000); AID 588726; in the data active = inhibition above about 27%
Mtb hypoxia rep: Mtb hypoxia fluorescent reporter inhibition. fluorescence inhibition, % (no concentration beside the values). actives 0.1% (n = 300,000). AID 1159583. M. tuberculosis hypoxia-regulated fluorescent reporter, fluorescence; in the data active = fluorescence inhibition mostly above about 23%, no sharp cut-off; inactive = mostly below about 17%
FadD28 binding: blocks FadD28 binding to the bisubstrate probe | fluorescence polarization | inhibition, % at 12.5 µM | actives 0.22% (n = 360,000) | AID 588549; in the data active = inhibition above about 8.5%, passing the limit was not always enough
Mtb UGM inh: inhibitors of M. tuberculosis UDP-galactopyranose mutase; purified UGM, fluorescence polarization probe displacement; inhibition, % at 10 µM; actives 0.06% (n = 320,000); in the data active = inhibition above about 10%, passing the limit was not always enough
Rv3671c protease: inhibitors of M. tuberculosis serine protease Rv3671c; inhibition, % at 5.96 µM; P9WHR9; actives 0.048% (n = 320,000); in the data active = inhibition above about 38%;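 note: extracellular domain of Rv3671c used as enzyme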
Target sequence (P9WHR9 whole entry, looked up, the tested form may be a part): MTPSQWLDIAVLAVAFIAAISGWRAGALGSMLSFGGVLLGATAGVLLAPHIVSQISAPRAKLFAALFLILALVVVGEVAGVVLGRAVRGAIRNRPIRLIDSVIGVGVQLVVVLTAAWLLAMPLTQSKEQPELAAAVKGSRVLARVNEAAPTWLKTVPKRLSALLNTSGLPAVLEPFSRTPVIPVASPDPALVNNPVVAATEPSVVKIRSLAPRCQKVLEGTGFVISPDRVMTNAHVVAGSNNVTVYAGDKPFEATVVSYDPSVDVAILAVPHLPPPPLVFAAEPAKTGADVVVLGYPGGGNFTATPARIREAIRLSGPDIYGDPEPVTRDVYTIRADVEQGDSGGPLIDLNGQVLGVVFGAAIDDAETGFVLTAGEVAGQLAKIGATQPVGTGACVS
Hits are given with their value; 0 = inactive; - = no result shown; + = active, no number. This is a sample that favours compounds with a hit; in the whole collection about 3.5% have one here.

SMILES	GDH-TPI counter	FBA Mtb inh	Mtb hypoxia rep	FadD28 binding	Mtb UGM inh	Rv3671c protease
CCOC(=O)C1Nc2ccc(Br)cc2C2C=CCC12 (stereo not given)	0	0	0	0	0	0
N#Cc1c(N)n(-c2cccc(C(=O)O)c2)c2nc3ccccc3nc12	43	+	0	0	0	0
CCOC(=O)C(=NNc1ccccc1[N+](=O)[O-])c1csc(N)n1	-	-	0	-	-	-
CN(C)c1ccc(/C=N/NC(=O)CNC(=O)/C=C/c2ccco2)cc1	40.5	0	-	0	0	0
Cc1ccccc1NC(=O)C1CC(Cl)=CCC1C(=O)O (stereo not given)	0	0	0	0	0	0
CCCCNC(=O)OC1CC2CCCC(=O)N3CCC(C1)C23 (stereo not given)	-	-	0	-	-	-
O=C(Nc1nc2nccc(-c3ccccc3)n2n1)C(Cl)(Cl)Cl	0	173	0	0	0	0
CCCCC1CCCO[C@@](C(=O)NCc2ccccn2)(C(F)(F)F)C1 (stereo not given in full)	-	-	0	-	-	-
COc1ccc(N(C(C)C(=O)NN=C(C)C(C)(C)C)S(C)(=O)=O)cc1 (stereo not given)	-	-	0	-	-	-
CCC1=C(OC(=O)N(CC)CC)N2C(=O)OC(=NCC(=O)OC)[C@]2(Cc2ccccc2)C2C1=CCC1C(=O)NC(=O)C12 (stereo not given in full)	-	-	0	-	-	-
CCN(CC)S(=O)(=O)c1ccc(/C(O)=C(\C#N)c2nc3ccccc3n2C)cc1	39.2	0	-	0	0	0
CCn1c(=NC(=O)c2cccc(N3C(=O)CCC3=O)c2)sc2c(C)ccc(OC)c21	38	0	0	0	0	0
CN(C)c1cccc(NC2=CC(=[N+]3CCOCC3)CC(C)(C)C2)c1	37	0	0	0	0	0
COCCN1C=C(C(=O)OC)C(c2ccccc2Cl)C(C(=O)OC)=C1	0	+	0	0	0	0
CN(C)Cc1c(O)c(Cl)cc2c3c(c(=O)oc12)CCCC3	0	+	0	0	0	0
COc1cc(/C=C2/SC(=S)N(Cc3ccccc3)C2=O)cc(Cl)c1O	0	0	-	0	0	0
CNc1cnc(-c2ccc(O)c(OC)c2)cn1	0	0	-	0	-	-
Cc1cc(=O)oc2cc(OCC(=O)N3CCCC(C)C3)ccc12 (stereo not given)	0	0	0	0	0	0
Cc1c(O)c(CN2CCCCC2)cc2c1oc(=O)c1ccccc12	0	0	0	0	0	0
COc1ccc(C(C)=NNC(=O)c2cc(-c3cccnc3)nc3ccccc23)cc1	-	-	0	-	-	-
N#Cc1nc(-c2cccs2)oc1NCc1ccccc1Cl	0	158	-	0	0	0
COc1ccc2nc(-c3ccc(N)cc3)[nH]c2c1	0	+	-	0	0	0
CC(=O)c1ccc(Nc2nc(C)cc(C)n2)cc1	33.3	0	0	0	0	0
O=C(N/N=C\C=C\c1ccc2c(c1)OCO2)C1COc2ccccc2O1 (stereo not given)	40	0	-	0	0	0
CC1(C)CC(=O)C=C(/C=C/c2ccccc2)C1	49	0	-	0	0	0
SMILES	GDH-TPI counter	FBA Mtb inh	Mtb hypoxia rep	FadD28 binding	Mtb UGM inh	Rv3671c protease
O=[N+]([O-])c1cc(C(F)(F)F)ccc1NCCc1c[nH]c2ccc(O)cc12	0	0	0	12	0	0
Cc1ccc2oc(-c3ccco3)cc(=O)c2c1	31	123	0	0	0	0
CC1CN(C(C)CO)C(=O)c2cc(NC(=O)CCN3CCOCC3)ccc2OC1CN(C)C(=O)Nc1ccccc1 (stereo not given)	-	-	0	-	-	-
Cc1ccc(N/N=C/c2c(C)c(C#N)c(=O)n(C)c2O)cc1C	31.9	0	0	0	-	-
CCc1cc(=O)oc2c(CN3CCN(C)CC3)c(O)ccc12	0	+	0	0	0	0
CCCCc1cc(=O)oc2c(CN3CCCC3)c(O)ccc12	0	+	0	0	0	0
Cc1ccc(C(=O)ON=Cc2c(C)nn(C)c2Cl)cc1	-	-	0	-	-	-
COc1ccc(-c2c[n+](CC(=O)c3ccccc3)c3n2CCCCC3)cc1	0	0	0	0	0	0
COc1cccc(Sc2ccccc2C=NNC(N)=O)c1	-	-	0	-	-	-
Cc1cnc(C(=O)NC(C)CCc2ccccc2)cn1 (stereo not given)	0	0	38.5	0	0	0
O=C(O)C1Nc2c(Cl)cc(Cl)cc2C2C=CCC12 (stereo not given)	0	0	0	14	0	0
CCOC(=O)C(=Cc1c[nH]c2ccc(S(=O)(=O)N(C)C)cc12)C(=O)OCC	41.1	0	0	0	0	0
CCC(=O)c1ccc(OCC(=O)Nc2cccc(S(=O)(=O)N3CCCCCC3)c2)cc1	0	0	0	13	-	-
Cc1ccc(CNc2cnccn2)cc1	0	74	0	0	0	0
C=C(C)CNC(=S)NN=Cc1ccc([N+](=O)[O-])cc1	-	-	0	-	-	-
O=C(CNS(=O)(=O)c1ccccc1)NN=Cc1ccncc1	-	-	0	-	-	-
CCCCn1nc2cc(C(=O)NCCc3ccc(C)cc3)ccc2c1OCC	0	0	0	0	0	0
CCOc1ccc(N2C(=O)NC(=O)C(=Cc3ccc(N4CCCCC4)o3)C2=O)cc1	-	-	40	-	-	-
CC1(C(=O)Nc2ccc3c(c2)OCO3)Cc2c(-c3ccccc3)ccnc2O1 (stereo not given)	0	0	-	0	-	-
CN1/C(=C\C(=O)COC(=O)CNC(=O)c2ccc3ccccc3c2)C(C)(C)c2ccccc21	0	0	0	0	0	0
N#Cc1nc(-c2cccs2)oc1NCc1ccc(Cl)cc1	0	+	-	0	0	0
COc1cccc(/C=N/NC(=O)c2[nH]c(C)c(C(=O)N/N=C/c3cccc(OC)c3O)c2C)c1O	43	0	-	0	0	0
Nc1ncc([N+](=O)[O-])cc1Br	51.9	0	0	0	0	0
COc1ccc2[nH]c3c(c2c1)CCn1c-3nc2ccccc2c1=O	59	0	-	0	0	0
Cn1cc(/C=N/NC(=O)c2ccccc2O)c2ccccc21	59	0	-	0	0	0
SMILES	GDH-TPI counter	FBA Mtb inh	Mtb hypoxia rep	FadD28 binding	Mtb UGM inh	Rv3671c protease
O=C(NN=C1CCS(=O)(=O)c2ccc(F)cc21)c1ccc([N+](=O)[O-])cc1	-	-	0	-	-	-
NC(N)=NCCCC(NC(=O)OCc1ccccc1)C(=O)O (stereo not given)	-	-	0	-	-	-
S=c1[nH]nc(-c2ccncc2)n1N=C/C=C/c1ccccc1	-	-	0	-	-	-
CCOC(=O)c1c(NC(=O)CN2C(=O)NC3(CCCCC3C)C2=O)sc(C)c1CC (stereo not given)	0	0	0	0	0	0
C=C(C)C1CC=C(C)C(=NNC(=O)c2ccc(NC(=O)CC)cc2)C1 (stereo not given)	-	-	0	-	-	-
Cc1ccc(C(=O)NN=Cc2cc(C)n(-c3ccc(Br)cc3)c2C)cc1[N+](=O)[O-]	-	-	0	-	-	-
CN(C)S(=O)(=O)c1ccc(-c2csc(NN=Cc3ccc(O)cc3)n2)cc1	-	-	0	-	-	-
CCCCCCCCNC(C)C(O)c1ccc(SC(C)C)cc1 (stereo not given)	0	0	-	15	0	0
NC(=NOC(=O)C=Cc1ccccc1)c1ccccn1	-	-	0	-	-	-
N#Cc1c(C(F)(F)F)cc(-c2ccc(F)cc2)[nH]c1=O	0	142	0	0	0	0
CCCOc1ccc(C2C(=O)N(C3CCCCC3)CC(=O)N2CCC)cc1OC (stereo not given)	0	31	0	0	0	0
